# Source: PubChem
# HEK293 tox = kills HEK 293 cells; HEK 293 viability, ATP luminescence (CellTiter-Glo), 48-72 h; Potency, µM (highest dose often 115 µM), usual class: inhibitors; hit rate 6.6% among 94,000; AID 1345083; note: nearly all actives have a fitted effect of over 60% in size
#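 HEK 293 cells at 250 cells/well were exposed to compounds by pintool transfer for 48 or 72 hr at 37 degree Celsius, 5% CO2. Viability was read as ATP-coupled luminescence with CellTiter-Glo after 10 min at room temperature.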
# Luciferase inh = inhibitors of firefly (Photinus pyralis) luciferase. Potency, µM (series often up to 115 µM), actives largely listed as inhibitors. purified P. pyralis luciferase, luminescence, biochemical. hit rate 2.5% among 76,000; note: nearly all actives have a fitted effect of over 65% in size
# Target sequence (P08659 whole entry, looked up): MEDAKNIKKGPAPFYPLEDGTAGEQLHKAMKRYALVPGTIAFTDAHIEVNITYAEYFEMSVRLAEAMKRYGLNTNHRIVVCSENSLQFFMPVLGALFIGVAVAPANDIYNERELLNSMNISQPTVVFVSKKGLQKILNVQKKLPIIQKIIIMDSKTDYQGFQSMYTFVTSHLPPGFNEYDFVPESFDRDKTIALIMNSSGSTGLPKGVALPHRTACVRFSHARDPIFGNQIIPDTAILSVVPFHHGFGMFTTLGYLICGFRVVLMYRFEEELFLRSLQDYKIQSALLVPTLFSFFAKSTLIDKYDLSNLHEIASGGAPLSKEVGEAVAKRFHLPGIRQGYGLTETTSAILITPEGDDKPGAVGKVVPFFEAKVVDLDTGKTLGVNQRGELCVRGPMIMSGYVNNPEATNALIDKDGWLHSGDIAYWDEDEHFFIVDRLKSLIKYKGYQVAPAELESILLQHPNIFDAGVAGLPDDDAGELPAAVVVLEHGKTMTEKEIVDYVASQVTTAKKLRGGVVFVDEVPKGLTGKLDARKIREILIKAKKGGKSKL
#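 Luminescence read by CCD imager after adding enzyme (10nM final) to wells holding compound, titrated in qHTS. Substrates 10uM each D-luciferin and ATP; buffer 50mM Tris acetate pH 7.5, 10mM Mg acetate, Tween-20, BSA.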
# hNpr1 antagonist = blocks ANP-stimulated signaling of human Npr1 receptor; P16066; Potency, µM (series often up to 46.3 µM), usual class: inhibitors; hit rate 1.6% among 76,000; AID 1347048; HEK293 hNpr1 GloSensor cGMP, ANP-stimulated luminescence; calls by dose curve; note: nearly all actives have a fitted effect of over 60% in size
#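 Compound pre-incubated 30 min at room temperature on GloSensor-loaded HEK293 cells stably carrying hNpr1 and the pGS-40F cGMP biosensor. Stimulation uses hNppA at 0.1 nM final; luminescence is taken at baseline and 20 min post-agonist.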
# 3T3 cytotox = NIH 3T3 cell cytotoxicity; NIH 3T3 viability, CellTiter-Glo ATP luminescence, 48-72 h; Potency, µM (titrated, usually from 96.7 µM), actives largely listed as inhibitors; hit rate 4.3% among 94,000; AID 1345082; note: nearly all actives have a fitted effect of over 55% in size
#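 ATP-dependent luminescence (CellTiter-Glo) served as the viability signal for NIH 3T3 cells treated with compound for 48 or 72 hr at 37 °C.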
# A number is an active result; - = inactive; ? = inconclusive; . = no result shown; ! = not active in a repeat. In the library only some 11% were active in any assay of this set; here they are far more common. Unless noted, calls come from the whole dose curve; as a rule, active = well fitted curve in the direction sought with a large enough effect; inconclusive = small, poorly fitted or top-dose-only effect, or another doubt; inactive = no such curve, though single readings can be large; an effect the other way counts as inactive or inconclusive.
SMILES,HEK293 tox,Luciferase inh,hNpr1 antagonist,3T3 cytotox
O=c1ncn(Cc2ccccc2)c2ccc(-c3ccc(F)cc3F)nc12,-,-,-,89µM
CC(C)c1nc2c(c(-c3ccc(O)cc3)n1)CN(C(=O)Nc1ccc(Cl)cc1)CC2,?,-,-,?
O=C1Nc2ccc(-c3cccc(C(F)(F)F)c3)cc2C(=O)N2CCN(C(=O)NC3CCCCC3)C[C@H]12,35µM,-,-,?
Cc1cccc(CNC(=O)CCc2conc2-c2cccc(F)c2)c1,-,-,-,-
O=C(Nc1cccc(-c2ccc(N3CCCC3)nn2)c1)Nc1cc(F)ccc1F,?,5µM,?,?
Fc1ccc(CN2CCNc3cnc(-c4ccccc4)cc3C2)cc1F,?,-,-,79.4µM
Cc1noc2c(-c3cccc(O)c3)cc(-c3cccs3)nc12,70.8µM,-,-,39.8µM
CN1CC[C@H](c2nc3ccc(C(F)(F)F)cc3[nH]2)C1,112µM,?,-,?
Cc1noc2c(NC3CCN(C)CC3)cc(-c3ccc(Cl)cc3)nc12,35.5µM,-,-,10µM
Cn1ncc2c(C(=O)NCC(=O)OC(C)(C)C)cc(-c3ccccc3C(F)(F)F)nc21,44.7µM,.,.,?
CCc1cccc(NC(=O)C2CCN(C(=O)c3nnn4c3COC(c3ccc(OC)cc3)C4)CC2)c1 (centres undefined),17.8µM,-,-,?
CCCN1C(CC(C)C)=NS(=O)(=O)c2cc(NC(=O)c3ccccc3Cl)ccc21,-,-,-,-
COc1ccccc1-c1cnc2n[nH]c(-c3sccc3C)c2n1,89µM,-,-,?
Clc1ccccc1Nc1cnc2ccc(N3CCOCC3)nn12,?,-,?,?
COc1cccc(-c2ccc(C(=O)N3CCC(N[S+](=O)([O-])c4c(C)noc4C)CC3)cc2)c1,22µM,.,.,?
Cc1cc(C)n(Cc2ccc(C(=O)N3CC[C@@H](n4c(=O)n(C)c5cccnc54)C3)o2)n1,-,.,.,?
Fc1ccccc1-c1noc(-c2nc(C3CC3)no2)n1,?,4.5µM,?,-
O=C(O)CCC(=O)N1CCC2(Cc3ccccc3N(C(=O)c3ccc(Cl)cc3)C2)C1 (centres undefined),-,.,.,-
CC1=C[C@@H](CNCc2ccncc2)[C@H](C(C)C)C[C@H]1Cc1nnc(-c2ccccc2F)o1,20µM,-,?,?
Cn1cccc1C(=O)N1C[C@@H](COCC2CC2)[C@H](c2ccccn2)C1,?,-,-,-
CC1(C)[C@H](Cc2cc(CC3CCCCC3)on2)C[C@@H]1NC(=O)c1ccccc1,32µM,-,?,56µM
CC(=O)N1CCN(C(=O)c2nc3cccnc3n(C3CC3)c2=O)CC1,-,.,.,-
CCn1cnnc1CC1CCCN(S(=O)(=O)c2ccc(OC)cc2)C1 (centres undefined),-,.,.,-
O=S(=O)(Cc1ccccc1)N[C@H]1CO[C@H]2[C@@H]1OC[C@@H]2Nc1nccc(-c2cccc(F)c2)n1,31.6µM,-,?,?
CC(C)(C)OCC1CN(CCc2ccccc2)[S+](=O)([O-])c2cccnc2O1 (centres undefined),?,.,.,-
SMILES,HEK293 tox,Luciferase inh,hNpr1 antagonist,3T3 cytotox
CCN1c2cc(C(=O)Nc3cccc(C)c3)ccc2C(=O)N2CCCC21 (centres undefined),?,-,-,?
Oc1ccccc1CN1CCNc2cnc(Nc3ccccc3)cc2C1,?,-,?,?
CC1=C[C@@H](CNC(=O)C2CC2)[C@H](C(C)C)C[C@H]1Cc1nc2ncccc2[nH]1,?,-,-,?
O=C(NCc1ccc(Cl)cc1)[C@@H]1Cc2nc[nH]c2CN1Cc1ccc(Cl)cc1,31.6µM,-,?,44.7µM
Cc1nc(N2CCN(C(=O)COc3ccc(F)cc3)CC2)cc(C(F)(F)F)n1,?,-,-,?
COc1ccc(C(=O)N2CCC[C@H]2c2nc(-c3ccccc3)no2)cc1F,-,-,-,-
O=C(c1ccccc1F)N1CCC(C(=O)N2CCC(c3nc4ncccc4[nH]3)CC2)C1 (centres undefined),-,.,.,-
CCNc1cc(N2CCC(CCC(=O)NCC3CC3)CC2)ncn1,?,-,-,-
Cc1cccc(N2CCN(CC(=O)N3C[C@@H](C)[C@](O)(C4CCC4)C3)CC2)c1,-,-,-,-
COCCOc1cc(C)c2c(c1C)C[C@H](C(C)C(=O)NCc1cccs1)CC2 (some centres undefined),50.1µM,-,-,?
Cc1cc(C)cc(C(=O)N2CCC(CC(=O)NCc3ccccc3)C2)c1 (centres undefined),-,-,-,-
O=C1CCCCC(C(=O)NCc2ccc(F)cc2)N1 (centres undefined),-,-,-,-
Cc1ccsc1C(=O)Nc1ccc2c(N3CCCCC3)ncnc2c1,?,?,-,35µM
CC(=O)Nc1ccc(CN2CCC3(CC2)COc2ccccc2C(=O)N3)cc1,?,-,-,-
Cc1nn(-c2ccc(C(C)(C)C)cc2)c(C)c1[C@@H]1C=C[C@@H](NCc2ccco2)C1,11µM,50µM,-,?
CCn1c2c(c(=O)n1-c1ccccc1)CCN(Cc1cncc(OC)c1)C2,-,-,-,100µM
O=C1NC2(CCN(Cc3ccc(F)cc3)CC2)COc2ccccc21,63.1µM,-,-,-
O=C(c1nc(-c2ccc(Cl)cc2)c2ccccn12)N1CCCC1,?,45µM,-,?
Cc1ncc2c(n1)CCCN(CC(=O)NCCC(C)C)C2=O,-,.,.,-
N#Cc1cccc(-c2c(C(=O)NCc3cccc(C(F)(F)F)c3)nc3sccn23)c1,35µM,.,.,?
COc1ccccc1-c1ccc(CN2CCC(N[S+](=O)([O-])c3ccccc3)C2)cc1 (centres undefined),35.5µM,.,.,31.6µM
COc1cccc(NC(=O)[C@@H]2C[C@H](c3ccc(F)cc3)N(Cc3csc(C)n3)C2)c1,63.1µM,-,-,?
Cc1ccc(C2Cn3nnc(C(=O)N4CCC(C(=O)Nc5ccc(Cl)c(C)c5)CC4)c3CO2)cc1 (centres undefined),-,35.5µM,-,-
CNC(=O)c1ccc2nc(-c3cccnc3Cl)oc2c1,-,.,.,-
O[C@H]1[C@H](NCc2ccc(OC(F)(F)F)cc2)[C@H]2CO[C@H](O2)[C@@H]1N1CCC(Cc2ccccc2)CC1,45µM,-,?,?
CCC(C)NC(=O)N1CC(Oc2cccc(-c3nc(C)no3)c2)C1 (centres undefined),?,-,-,-
COc1ccc(-c2nc(-c3ccccc3)nc3c2CN(C(=O)C2CCCC2)CC3)cc1,35µM,-,-,?
Cc1noc(C)c1-c1cc2c(cc(C)n2CCN(C)C)c(Nc2ccn(C)n2)n1,89.1µM,-,-,?
O=C(c1ccccn1)N1CCc2nc(C3CC3)nc(-c3ccc(Cl)cc3)c2C1,-,.,.,32µM
